Measurements from PubChem BioAssay AID463173 (ICCB-Longwood Screening Facility, Harvard Medical School, 2010).
The whole screen tested about 52,000 compounds, of which about 1,700 (3.3%) were called active. Cut-off read from the data, not from the text of the source: active = survival mostly below about 52% (no sharp cut-off); inactive = mostly above about 56%. What follows is part of a selection rich in actives, with near analogues and random picks from the rest.

system: Wild type; test: S. aureus survival, RN4220 and DeltatarO strains – OD600, teichoic acid synthesis inhibitors, primary screen (AID 463173); details: S. aureus RN4220 wild type/DeltatarO growth, OD600, 18 h, active compounds read low, screened at 18.75 µg/mL (by protocol)

SMILES	survival
O=C(Nc1ccc(O)c(-c2nc3ccccc3o2)c1)c1ccc(Br)cc1	88% (inactive)
CSc1nc2sc3c(c2c(=O)n1Cc1ccccc1)CCC(C(C)(C)C)C3 (stereo not given)	113% (inactive)
O=C(Cn1c(=O)n(Cc2ccc(C(=O)NCc3ccc4c(c3)OCO4)cc2)c(=O)c2ccccc21)Nc1ccc(F)cc1F	111% (inactive)
Cc1cccc(-c2nc(CCNC(=O)Cc3ccc(F)cc3)cs2)c1	14% (active)
CSc1ccc(-c2nc3cccc(C)n3c2Nc2ccc(Cl)cc2)cc1	101% (inactive)
Cc1ccc(NC(=O)CN2C(=O)COc3ccc(S(=O)(=O)N4CCCCC4)cc32)cc1N(C)C	106% (inactive)
COc1ccccc1N1CCN(C(=O)c2cnn(-c3ccc(C)c(C)c3)c2C2CCN(C(=O)OC(C)(C)C)CC2)CC1	99% (inactive)
CCCCOc1ccc(CN2C(=O)C(=O)c3cc(C)ccc32)cc1OC	87% (inactive)
CC(Oc1ccc(/C=C(/C#N)C(=O)N2CCOCC2)cc1)C(=O)O (stereo not given)	104% (inactive)
Clc1ccc2nc(-c3ccc(Br)o3)c(Nc3ccc4c(c3)OCCO4)n2c1	93% (inactive)
COc1ccccc1Nc1nc2c(S(=O)(=O)c3ccc(C(C)C)cc3)nnn2c2ccsc12	116% (inactive)
COc1cccc(-c2cc(C(=O)Nc3cc(OC)c(OC)c(OC)c3)on2)c1	69% (inactive)
CC(C)Sc1nc2sc3c(c2c(=O)n1-c1ccccc1)CCCC3	-2% (active)
Cc1cc(C)cc(NC(=O)CSc2oc(-c3cccs3)nc2S(=O)(=O)c2ccc(Br)cc2)c1	75% (inactive)
O=C(Cn1cc(SCc2ccccc2)c2ccccc21)N1CCCCCC1	83% (inactive)
CC1CCN(S(=O)(=O)c2cc(C(=O)N3CCN(c4ccccc4F)CC3)n(C)c2)CC1	65% (inactive)
CCOc1ccc(NC(=O)N2CCC(CN3CCc4ccccc4C3)CC2)cc1	-3% (active)
COc1ccc(N2CCN(C(=O)CNS(=O)(=O)c3ccc(Br)s3)CC2)cc1	61% (inactive)
CCCn1c2ccccc2c2cnn(CC(=O)NCCCN3CCCCC3)c(=O)c21	78% (inactive)
Cc1ccc(NC(=O)CN2C(=O)C(C)(C)c3cc(S(=O)(=O)N4CCCCC4)ccc32)c(Br)c1	63% (inactive)

SMILES	survival
Cc1ccc(Nc2ncnc3c2nc2n3CCCC2)c(Br)c1	111% (inactive)
CCc1c(C)nc2nncn2c1Nc1cccc(C)c1	91% (inactive)
COc1ccc(Cl)cc1NC(=O)CSc1nc2ccccc2nc1N1CCCCC1	-9% (active)
COc1ccccc1N1CCN(C(=O)c2cnn(-c3ccc(F)cc3F)c2C2CCNCC2)CC1	0% (active)
CCOc1ccc(C2=C(C(=O)CC)Sc3nncn3N2C(=O)CC)cc1	-1% (active)
COc1ccc(OCc2nnc(-c3ccccc3)o2)cc1	106% (inactive)
Cc1ccccc1-c1nc(CN2CCCC(C(=O)NCc3ccc(Cl)cc3)C2)c(C)o1 (stereo not given)	68% (inactive)
COc1ccc(N(Cc2cccs2)C(=O)c2ccc(OCC(C)C)cc2)cc1	113% (inactive)
CCc1ccc(OCC(=O)Nc2ccc3c(c2)c2ccccc2n3CC)c(Br)c1	-6% (active)
COc1ccc(-n2nnc(-c3nc(-c4cccs4)no3)c2N)cc1OC	100% (inactive)
COc1ccc(OCCCCn2c(-c3ccc(Cl)cc3)nc3ccccc3c2=O)cc1	38% (inactive)
COc1ccc(-c2cc(C(=O)Oc3ccc(Cl)cc3)c3ccccc3n2)cc1	60% (inactive)
COc1cc2c(=O)c(C(=O)c3ccc(C)c(C)c3)cn(Cc3ccccc3F)c2cc1OC	127% (inactive)
COc1ccc(N2CCN(C(=O)c3cc(-c4ccc(C)c(F)c4)on3)CC2)cc1	106% (inactive)
O=C(Cn1c(-c2cccs2)cc2cc(F)ccc21)N1CCCCC1	72% (inactive)
O=C(c1cccc(F)c1)N1CCC(c2c[nH]c3ccccc23)(c2c[nH]c3ccccc23)CC1	63% (inactive)
CCOc1cc(Cl)c(S(=O)(=O)n2ccnc2)cc1Cl	74% (inactive)
Cc1ccc(-c2nn(CC(=O)NC3CCCCC3)c3c2cnc2ccc(F)cc23)cc1C	-3% (active)
CC(O)c1nc2ccccc2n1Cc1ccccc1 (stereo not given)	100% (inactive)
CCOC(=O)N1CCN(Cc2nc3cc(NC(=O)c4ccc(OC)cc4)ccc3n2C(C)C)CC1	89% (inactive)

SMILES	survival
CC(=O)N1SC(N)=NC1c1ccccc1 (stereo not given)	111% (inactive)
CCc1ccccc1Nc1nc2ccccc2n2cnnc12	147% (inactive)
Cc1ccc2oc(=O)n(Cc3ccccc3Cl)c2c1	-2% (active)
COc1ccc(C2=C(C)C(=NCc3ccc(OC(C)C)cc3)NS2(=O)=O)cc1	86% (inactive)
CC(C)(C)c1ccc(S(=O)(=O)NCc2nc3cccnc3n2Cc2ccccc2Cl)cc1	14% (active)
CCOC(=O)c1c(C)n(-c2ccccc2)c2ccc(OC(=O)c3cccc(Cl)c3)cc12	78% (inactive)
Cc1ccc(CNC(=O)CSc2c(C(C)C)cnc3c2c(=O)n(C)c(=O)n3C)cc1	58% (inactive)
O=C(NCc1cccc(F)c1)c1cccc(NC(=O)c2nsc3ccccc23)c1	87% (inactive)
CC(C)CCn1c(/C=C/c2ccccc2)nc2ccccc21	-1% (active)
Cc1cccc(NC(=O)c2ccc3oc(=O)c(S(=O)(=O)c4ccc(F)cc4)cc3c2)c1C	127% (inactive)
COc1cccc(NC(=O)N(Cc2cn(C)c3ccccc23)C2CCCCC2)c1	0% (active)
Cc1ccc(CN2CCC(CNC(=O)Nc3ccccc3F)CC2)cc1	118% (inactive)
O=C(NCCCN1CCN(c2ccc(F)cc2)CC1)c1cnn(-c2ccc(F)cc2)c1-n1cccc1	82% (inactive)
COc1ccc(-c2nnc(SCC(=O)Nc3cccc(C(F)(F)F)c3)s2)cc1	99% (inactive)
Cc1ccc(C(=O)NCC(c2ccco2)S(=O)(=O)c2ccccc2)cc1C (stereo not given)	72% (inactive)
COc1ccc(-c2nc3nc(C)cc(N4CCN(c5cccc(C(F)(F)F)c5)CC4)n3n2)cc1	88% (inactive)
O=C(Nc1ccc(Cl)cc1)c1ccc2oc(=O)n(Cc3ccccc3)c2c1	63% (inactive)
O=C(c1nc(-c2ccc(Cl)cc2)n2c1CCCCC2)N1CCN(c2ccc(F)cc2)CC1	70% (inactive)
CCOC(=O)c1c(NC(=O)C(C)Oc2ccc(Cl)c(C)c2)sc2c1CCCC2 (stereo not given)	50% (inactive)
COc1ccc(-c2cc(C(F)(F)F)nc(SCC(=O)NCc3ccc(OC)c(OC)c3)n2)cc1	97% (inactive)
